SMILES strings stand for the structures. Values joined by “and” are separate entries in the source; they are usually repeats but may differ in a detail not shown here. Equal entries are not always repeated. Records with an inconclusive call do not appear. Where a structure was tested more than once in an assay, its records may differ in their call. Active and inactive are the calls of the source. Unless noted, the call rests on the fitted dose curve; in most records, active means well fitted curve in the direction sought with a large enough effect in the repeat runs; inconclusive means weak or mixed curves; inactive means no such curve, though single readings can be large; an effect the other way counts as inactive or inconclusive.

A short description of assay [1]: qHTS assay to identify small molecule antagonists of the thyroid receptor (TR) signaling pathway - cell viability counter screen (AID 743064). Further: nearly all actives have a fitted effect of over 50% in size. Particulars: GH3.TRE-Luc viability, CellTiter-Fluor, 24 h; series mostly up to 70.3 µM. Summed up: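 Plate GH3.TRE-Luc cells; incubate 4 h at 37 °C; add compound, then T3 to 1 nM final; incubate 23.5 h; add CellTiter-Fluor; incubate 30 min at 37 °C, 5% CO2; read fluorescence.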
Background: qHTS replaces the single test concentration by a dilution series.

Assay [2] can be described thus: qHTS assay to identify small molecule antagonists of the thyroid receptor (TR) signaling pathway (AID 743065). Further: nearly all actives have a fitted effect of over 55% in size. The note with it: GH3.TRE-Luc, T3-stimulated luciferase inhibition, 23.5 h; series mostly up to 70.3 µM. Summed up: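 Antagonism measured as loss of luciferase signal in GH3 cells stably carrying a TRE-luciferase reporter, co-treated with compound and T3 (1 nM final) for 23.5 h at 37 C. Viability was read in the same well by CellTiter-Fluor.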

The subject of assay [3] is thyroid hormone receptor (rat, GH3 cells). The experiment in a line: qHTS assay to identify small molecule agonists of the thyroid receptor (TR) signaling pathway (AID 743066; calls by dose curve). Particulars: GH3.TRE-Luc cells, TR agonist luciferase, 24 h; series mostly up to 83.9 µM.
Assay [4] is described as follows: qHTS assay to identify small molecule antagonists of the estrogen receptor alpha (ER-alpha) signaling pathway - cell viability counter screen (AID 743074; calls by dose curve;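 further: HEK293 cells carrying ER-alpha-UAS-bla reporter stimulated with 17beta-estradiol; nearly all actives have a fitted effect of over 45% in size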; further: potency means the concentration at half of the fitted maximal effect). The note with it: ERalpha-bla HEK293 viability, CellTiter-Glo luminescence, 18 h; series mostly up to 69.4 µM.
The nature of assay [5]: qHTS assay to identify small molecule antagonists of the estrogen receptor alpha (ER-alpha) signaling pathway using the BG1 cell line - cell viability counter screen (AID 743081).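 Further: compound given together with 17beta-estradiol as the ER stimulus; nearly all actives have a fitted effect of over 45% in size.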 Further: potency means the concentration at half of the fitted maximal effect. Particulars: BG1Luc4E2 viability, CellTiter-Fluor, 22 h; series mostly up to 70.3 µM.
In a further assay the target is Aromatase (Homo sapiens) (UniProt P11511). The experiment in a line: qHTS assay to identify aromatase inhibitors (AID 743083). Further: nearly all actives have a fitted effect of over 55% in size. The note with it: MCF-7 aro ERE, testosterone-driven ERE luciferase, 24 h; series mostly up to 70.3 µM.
Chain of Aromatase (Homo sapiens) (P11511 whole entry, looked up): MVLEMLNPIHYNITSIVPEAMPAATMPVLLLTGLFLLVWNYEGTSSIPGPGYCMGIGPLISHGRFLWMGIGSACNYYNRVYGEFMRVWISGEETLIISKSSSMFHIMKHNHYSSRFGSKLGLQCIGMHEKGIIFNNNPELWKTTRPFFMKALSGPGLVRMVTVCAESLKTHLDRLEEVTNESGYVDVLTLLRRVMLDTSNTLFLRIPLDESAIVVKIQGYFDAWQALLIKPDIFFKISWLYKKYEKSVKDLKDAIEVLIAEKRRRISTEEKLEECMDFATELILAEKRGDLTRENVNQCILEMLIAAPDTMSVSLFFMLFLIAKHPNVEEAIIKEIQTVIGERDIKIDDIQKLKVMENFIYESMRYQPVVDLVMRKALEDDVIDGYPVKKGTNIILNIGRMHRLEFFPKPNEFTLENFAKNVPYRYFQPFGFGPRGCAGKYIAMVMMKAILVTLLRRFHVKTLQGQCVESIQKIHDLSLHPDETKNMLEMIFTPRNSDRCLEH
Assay [6] can be described thus: qHTS assay to identify aromatase inhibitors - cell viability counter screen (AID 743084).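 Further: cells stimulated with testosterone during compound exposure; nearly all actives have a fitted effect of over 55% in size.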 Further: potency means the concentration at half of the fitted maximal effect. The note with it: MCF-7 aro ERE viability, CellTiter-Fluor, 24 h; series mostly up to 70.3 µM.
Assay [7] deals with Aryl hydrocarbon receptor (Homo sapiens) (UniProt P35869). Briefly: qHTS assay to identify small molecule that activate the aryl hydrocarbon receptor (AhR) signaling pathway (AID 743085).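 Further: HG2L7.5c1 human HepG2 liver cells with stably integrated DRE-driven firefly reporter; nearly all actives have a fitted effect of over 15% in size.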 Particulars: HepG2 AhR-luc (HG2L7.5c1), luciferase, 24 h; series mostly up to 70.3 µM. Summed up:
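Steps: seed HepG2-AhR-luc cells; allow 5 h at 37C; pin-transfer test compound or vehicle; incubate 24 h at 37C; add viability dye (30 min, 37C) and read fluorescence; add luciferase substrate (30 min, RT) and read luminescence.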

Assay [8] can be described thus: qHTS assay to identify small molecule that activate the aryl hydrocarbon receptor (AhR) signaling pathway - cell viability counter screen (AID 743086). Further: nearly all actives have a fitted effect of over 45% in size. Further: potency means the concentration at half of the fitted maximal effect. The note with it: HepG2-AhR-luc viability, CellTiter-Fluor, 24 h; series mostly up to 70.3 µM. Summed up:
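Cytotoxicity counter screen: CellTiter-Fluor signal (30 min, 37 C) in 4000 HepG2 cells/well carrying the DRE-luciferase reporter, following 24 h compound exposure at 37 C.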

Assay [9] is described as follows: qHTS assay to identify small molecule antagonists of the peroxisome proliferator-activated receptor gamma (PPARg) signaling pathway - cell viability counter screen (AID 743194). Further: nearly all actives have a fitted effect of over 55% in size. The note with it: PPARg-bla HEK293H viability, CellTiter-Glo luminescence, 17 h; Potency: co-treated with 50 nM rosiglitazone unless noted; series mostly up to 62.6 µM. In a few lines:
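Viability was measured as CellTiter-Glo luminescence in GeneBLAzer PPARg UAS-bla HEK293H cells. These cells had been exposed 17 h at 37 C to compounds together with rosiglitazone at 50 nM final, with the beta-lactamase readout taken in the same wells.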

Assay [10] can be described thus: qHTS assay for small molecule agonists of the antioxidant response element (ARE) signaling pathway (AID 743202; active means well fitted activation curve with a large enough effect in the signal ratio in the repeat runs, not every such curve was filed as active; the % refers to the signal ratio; further: potency means the concentration at half of the fitted maximal effect). Particulars: HepG2 ARE-bla reporter, beta-lactamase FRET, 16 h; series mostly up to 73.3 µM. In a few lines: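 Beta-lactamase reporter activity, read as fluorescence intensity, reflects ARE/Nrf2 pathway induction in HepG2 cells after 16 h compound exposure at 37 C; substrate loading was 2 h at room temperature.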

A short description of assay [11]: qHTS assay for small molecule agonists of the antioxidant response element (ARE) signaling pathway - cell viability counter screen (AID 743203; calls by dose curve; further: nearly all actives have a fitted effect of over 55% in size). The note with it: ARE-bla HepG2 viability, CellTiter-Glo luminescence, 16 h; series mostly up to 73.3 µM. Summed up:
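ATP content via CellTiter-Glo luminescence served as the viability measure. Cells: ARE-bla HepG2, 2,000 per well. Exposure: 16 hrs, 37C/5% CO2.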

Assay [12] in a line: qHTS assay for small molecule activators of the heat shock response signaling pathway - cell viability counter screen (AID 743209). Further: nearly all actives have a fitted effect of over 50% in size. Further: potency means the concentration at half of the fitted maximal effect. Particulars: HSE-bla HeLa viability, CellTiter-Glo luminescence, 5 h; series mostly up to 62.6 µM. Summed up: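 Compounds dissolved in DMSO were added to overnight-plated HSE-bla HeLa cells and left 5 h at 37 C. Cell viability was quantified by luminescence using CellTiter-Glo.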

Assay [13] in a line: qHTS assay for small molecule activators of the heat shock response signaling pathway (AID 743210; active means well fitted activation curve with a large enough effect in the signal ratio in the repeat runs, with a control signal flat, not every such curve was filed as active; the % refers to the signal ratio). The note with it: HeLa HSE-bla reporter, beta-lactamase ratio, 5 h; series mostly up to 62.6 µM. Summed up: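 Fluorescence from a cleaved B/G FRET substrate (2.5 h, room temp) reports HSE-driven beta-lactamase in HeLa cells treated 5 h at 37 C with DMSO-dissolved compounds.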

Assay [14] is described as follows: qHTS assay to identify small molecule agonists of the peroxisome proliferator-activated receptor delta (PPARd) signaling pathway - cell viability counter screen (AID 743211). Further: nearly all actives have a fitted effect of over 55% in size. Further: potency means the concentration at half of the fitted maximal effect. The note with it: PPARd-bla HEK293H viability, CellTiter-Glo luminescence, 17 h; series mostly up to 62.6 µM. In a few lines:
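Viability of GeneBLAzer PPARd UAS-bla HEK293H cells was assessed after 17 h compound incubation at 37C, using CellTiter-Glo reagent added after the reporter read and luminescence recorded 30 min later.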

The target in assay [15] is Peroxisome proliferator-activated receptor gamma (Homo sapiens) (UniProt P37231). The experiment in a line: qHTS assay to identify small molecule agonists of the peroxisome proliferator-activated receptor gamma (PPARg) signaling pathway (AID 743094; active means well fitted activation curve with a large enough effect in the signal ratio in the repeat runs, not every such curve was filed as active; the % refers to the signal ratio). Particulars: HEK293H PPARg-UAS-bla, beta-lactamase FRET ratio, 17 h; series mostly up to 57 µM. Summed up: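 Agonism was assessed in a beta-lactamase reporter system, HEK293H cells with a stably integrated UAS-bla construct under PPARg control; the 17 h treatment at 37C preceded a 1 h room-temperature FRET substrate read.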
Chain of Peroxisome proliferator-activated receptor gamma (Homo sapiens) (P37231 whole entry, looked up): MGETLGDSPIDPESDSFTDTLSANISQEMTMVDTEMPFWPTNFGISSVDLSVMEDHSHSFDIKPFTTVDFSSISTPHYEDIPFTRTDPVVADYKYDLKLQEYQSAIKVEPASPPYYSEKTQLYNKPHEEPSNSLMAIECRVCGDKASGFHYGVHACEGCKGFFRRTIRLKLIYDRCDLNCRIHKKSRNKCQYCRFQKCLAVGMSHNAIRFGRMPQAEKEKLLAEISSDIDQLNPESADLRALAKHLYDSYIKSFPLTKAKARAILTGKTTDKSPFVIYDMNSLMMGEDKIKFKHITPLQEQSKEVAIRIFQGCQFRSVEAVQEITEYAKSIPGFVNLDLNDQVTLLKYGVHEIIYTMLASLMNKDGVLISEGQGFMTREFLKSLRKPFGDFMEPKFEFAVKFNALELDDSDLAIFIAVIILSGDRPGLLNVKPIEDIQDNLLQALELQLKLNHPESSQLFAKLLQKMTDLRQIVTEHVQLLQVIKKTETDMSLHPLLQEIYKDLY

Assay [16] addresses Peroxisome proliferator-activated receptor delta (Homo sapiens) (UniProt Q03181). The experiment in a line: qHTS assay to identify small molecule agonists of the peroxisome proliferator-activated receptor delta (PPARd) signaling pathway (AID 743212; calls by dose curve). The note with it: HEK293H PPARd-UAS-bla, beta-lactamase FRET ratio, 17 h; series mostly up to 62.6 µM. In a few lines: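 Steps: seed PPARd-bla HEK293H cells; incubate 5 h, 37 C, 5% CO2; add compounds in DMSO; incubate, 37 C; add LiveBLAzer B/G FRET substrate; hold 2 h at room temperature; measure fluorescence.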

Chain of Aryl hydrocarbon receptor (Homo sapiens) (P35869 whole entry, looked up): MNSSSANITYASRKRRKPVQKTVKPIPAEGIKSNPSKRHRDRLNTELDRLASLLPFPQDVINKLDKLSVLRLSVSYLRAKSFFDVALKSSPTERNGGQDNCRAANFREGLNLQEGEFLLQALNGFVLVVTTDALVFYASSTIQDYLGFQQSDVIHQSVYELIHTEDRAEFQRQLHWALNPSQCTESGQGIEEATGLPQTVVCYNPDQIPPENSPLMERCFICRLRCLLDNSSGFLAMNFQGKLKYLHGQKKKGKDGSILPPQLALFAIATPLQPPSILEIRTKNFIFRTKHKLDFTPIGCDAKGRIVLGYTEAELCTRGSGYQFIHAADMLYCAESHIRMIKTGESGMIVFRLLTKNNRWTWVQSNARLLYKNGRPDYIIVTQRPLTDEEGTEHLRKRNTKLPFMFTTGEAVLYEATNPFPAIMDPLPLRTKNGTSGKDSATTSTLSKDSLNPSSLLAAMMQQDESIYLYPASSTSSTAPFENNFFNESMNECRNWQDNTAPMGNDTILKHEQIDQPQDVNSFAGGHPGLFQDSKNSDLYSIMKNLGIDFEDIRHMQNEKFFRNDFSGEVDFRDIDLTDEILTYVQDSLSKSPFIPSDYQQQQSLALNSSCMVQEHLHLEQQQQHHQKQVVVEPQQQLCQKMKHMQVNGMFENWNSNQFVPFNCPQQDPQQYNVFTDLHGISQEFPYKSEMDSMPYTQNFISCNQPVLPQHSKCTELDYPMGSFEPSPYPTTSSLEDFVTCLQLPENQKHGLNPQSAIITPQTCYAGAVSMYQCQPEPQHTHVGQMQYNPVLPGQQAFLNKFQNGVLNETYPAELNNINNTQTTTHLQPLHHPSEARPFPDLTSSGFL
Chain of Peroxisome proliferator-activated receptor delta (Homo sapiens) (Q03181 whole entry, looked up): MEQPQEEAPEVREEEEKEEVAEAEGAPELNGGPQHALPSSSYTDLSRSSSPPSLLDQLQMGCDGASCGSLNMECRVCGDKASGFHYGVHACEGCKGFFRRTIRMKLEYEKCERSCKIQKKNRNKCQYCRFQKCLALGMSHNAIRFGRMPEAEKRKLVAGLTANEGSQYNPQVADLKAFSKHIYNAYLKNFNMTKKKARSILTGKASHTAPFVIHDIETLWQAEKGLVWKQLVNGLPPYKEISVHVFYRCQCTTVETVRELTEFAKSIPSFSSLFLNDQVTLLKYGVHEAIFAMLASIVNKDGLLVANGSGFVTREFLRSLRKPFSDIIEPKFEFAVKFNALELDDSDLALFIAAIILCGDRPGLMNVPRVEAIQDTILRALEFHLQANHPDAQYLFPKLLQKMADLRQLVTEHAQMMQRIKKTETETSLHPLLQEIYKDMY

For `CCC[N+]1(C)CCCCC1`, the Potency result (in assay [1]; in [2]; in [3]; in assay [4]; in [5]; with Aromatase (Homo sapiens)) was “inactive” throughout. Further, the Potency entry in assay [6], in assay [7], in assay [8], in assay [9], in [10] and in assay [11] was “inactive” throughout. Further, the Potency entry in assay [12] and in assay [14] was “inactive” each time. Moreover, the outcome in [13] was inactive.
Turning to `CCCC[n+]1ccccc1`, the Potency result (in assay [1]; in [2]; in assay [3]; in [4]; in [5]; with Aromatase (Homo sapiens)) was “inactive” throughout. Further, the Potency result in assay [6], in assay [7], in assay [8], in [9], in assay [10] and in [11] was “inactive” throughout. In addition, the Potency result in [12] and in assay [14] was “inactive” throughout.
Consider `Nc1ccccc1`, for which the Potency entry (in [1]; in assay [3]; in assay [5]; with Aromatase (Homo sapiens); in [6]; in [8]) was “inactive” each time. The Potency entry in [9], in [10], in assay [11], in assay [12] and in [14] was “inactive” in each case. For the same compound, in assay [4], the Potency result was “inactive and 24.5 µM (active)”. Also, the result in assay [15] and in assay [13] was inactive.
Regarding `O=C(O)c1ccccc1O`, the Potency result in assay [1], in assay [3], in assay [4], in assay [5], in assay [8] and in [9] was “inactive” each time. The Potency entry in assay [10], in assay [11], in assay [12] and in [14] was “inactive” each time.
Regarding `O=c1nc(O)n(Cl)c(=O)n1Cl`, the Potency entry (in assay [1]; in [3]; in assay [4]; in assay [5]; in the assay with Aromatase (Homo sapiens); in assay [6]) was “inactive” throughout. Further, the Potency result in assay [7], in assay [8], in [10], in assay [11], in assay [12] and in assay [14] was “inactive” in each case. Also, the result in [15] was inactive.
Turning to `CCCCCCCCCCCCCCCCn1cc[n+](C)c1`, the Potency entry in assay [3] and in assay [7] was “inactive” each time. The Potency entry is “inactive and 49 µM (active) and 27.4 µM (active)” in [5]; 62.4 µM (active) and inactive and 30.7 µM (active) in [8]. Moreover, the outcome in assay [15], in [13] and in assay [16] was inactive.
`CCCCCCCCCCCCOS(=O)(=O)O`: the Potency result in assay [1], in assay [3], in assay [4], in [5], in assay [6] and in assay [8] was “inactive” throughout. The Potency entry in assay [10], in [11] and in assay [12] was “inactive” throughout. Moreover, the Potency in assay [14] was 38.9 µM (active) and inactive.
As to `CCCCCCCCCCn1cc[n+](C)c1`, the Potency in assay [6] is 24.6 µM (active) and inactive; in assay [10], 2.19 µM (active) and 4.85 µM (active) and 2.16 µM (active); in [12], 39.3 µM (active); in assay [14], 4.41 µM (active) and 24.6 µM (active) and 35.6 µM (active). For the same compound, the Potency result in assay [7], in assay [8] and in assay [11] was “inactive” throughout. Moreover, the result in [15] and in [13] was inactive.
As to `CCCCn1cc[n+](C)c1`, the Potency entry (in [1]; in assay [2]; in assay [3]; in assay [4]; in assay [5]; in the assay with Aromatase (Homo sapiens)) was “inactive” throughout. Also, the Potency result in assay [6], in assay [7], in [8], in assay [10], in assay [11] and in [12] was “inactive” each time. In assay [14], the Potency entry is “inactive”.

These data come from PubChem BioAssay (Tox21).
